Screens: PubChem, several laboratories
Compounds with a hit are over-represented: about 1.5% of the library has one in this group of screens.
miR122 inh = miR-122 inhibition in Huh7 cells; Huh7 miR-122 Renilla luciferase sensor, 48 h; neutral wells = 0, positive control = 100; 340,000 compounds, 0.3% hits; activation (reporter increase), % at 12.5 µM;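 active = mean replicate activation score at least 90 and every replicate individually at or above 90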;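 also: higher luciferase means less miR-122 activity so hits act as miR-122 inhibitors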
DNA FID counter = fluorescent intercalator displacement, NS3 helicase counter-screen; DNA fluorescent intercalator displacement, fluorescence; inhibition, % at 7.9 µM; 290,000 compounds, 0.17% hits; AID 1845; in the data active = inhibition above about 37%;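 also: 0% = vehicle and 100% = reference compound; higher means more ethidium bromide displaced from hairpin DNA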
N-glyco inh = N-linked glycosylation inhibition; D54 ERlucT glycosylation luciferase reporter, 24 h; percent of 100 nM tunicamycin response; 360,000 compounds, 0.23% hits; reporter increase, % at 12.5 µM;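 active = mean luciferase reporter signal, scaled so untreated is 0 and the glycosylation-blocking control 100, at or above a set limit in every replicate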;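 also: luciferase carries N-glycosylation sites so blocking glycosylation raises the light; 0% = median of neutral control wells and 100% = median of 100 nM tunicamycin wells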
RAD52 inh = RAD52 (human) annealing inhibition; P43351; recombinant RAD52 DNA annealing, FRET fluorescence; inhibition, % at 18.7 µM; 360,000 compounds, 0.46% hits; AID 651710;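 active = every replicate showing at least 50% inhibition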
RAD54 branch = inhibitors of human RAD54 branch migration; RAD54 Holliday junction branch migration, FAM/BHQ fluorescence; Q92698; AID 602329; 360,000 compounds, 0.14% hits; inhibition, % at 10.4 µM;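 active = mean normalized replicate activity at least 40 and at least half of replicates scoring 40 or more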;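 also: 0% = median of neutral control wells and 100% = median of positive control wells; inhibitors cause a drop in the FAM fluorescence signal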
NRP1-CendR mod = alters CendR peptide binding to human NRP-1; inhibition, % at 25 µM; FAM-RPARPAR peptide binding to NRP-1, fluorescence polarization; O14786; 360,000 compounds, 0.85% hits;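 active = inhibition or corrected inhibition above about 18%, plus a signal ratio from 0.5 to 1.5, limit read from the data, passing the limit was not always enough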
* = called active by the depositor; [ ] = another dose, or the depositor's remark.

CCN(Cc1ccccc1)C(=O)c1[nH]c2ccc(OC)cc2c1C was read as miR122 inh 125*, DNA FID counter -32, N-glyco inh 1, RAD52 inh 1, RAD54 branch -2 and NRP1-CendR mod 1.
CN(C)CC#Cc1ccc([C@@H]2[C@H](CO)N3CCCCN(CC4CC4)C[C@@H]23)cc1 was read as miR122 inh 2[16.7 µM], RAD52 inh 58* and RAD54 branch -3.
Screening COc1ccc(/C=C2/SC(=S)N(Cc3ccccc3)C2=O)cc1O returned miR122 inh 1, DNA FID counter 28, N-glyco inh -4, RAD52 inh -48, RAD54 branch -5 and NRP1-CendR mod -16.
For COc1cccc(CNC(=O)C[C@@H]2C=C[C@@H](NC(=O)C3CC3)[C@H](CO)O2)c1 the results were RAD52 inh -4 and RAD54 branch 3.
For Cc1cc(NCCCCCCCNc2cc(C)nc3cc([N+](=O)[O-])ccc23)c2ccc([N+](=O)[O-])cc2n1 the results were N-glyco inh -19, RAD52 inh 77* and NRP1-CendR mod 16.
For COc1ccc(NCc2nnc(SCC(=O)NCc3ccccc3)n2-c2ccccc2OC)cc1 the results were DNA FID counter -35, N-glyco inh -2, RAD52 inh -6, RAD54 branch 4 and NRP1-CendR mod 29*.
For COc1ccc(NC(=O)c2cc(CN3C(=O)c4ccccc4C3=O)ccc2OC)cn1 the results were miR122 inh -3, DNA FID counter -1, N-glyco inh 12, RAD54 branch 4 and NRP1-CendR mod -9.
For N#C[C@H]1[C@@H](c2ccccc2-c2cccc(F)c2)[C@@H](CO)N1C(=O)C1CCCC1 the results were RAD52 inh -18.
`CC(C)NC(=O)N(C)C[C@H]1Oc2cc(C#C[C@@H](C)O)ccc2S(=O)(=O)N([C@H](C)CO)C[C@@H]1C` gave miR122 inh 6[16.7 µM], RAD52 inh -4 and RAD54 branch -3.
`COc1ccc(Cl)cc1NC(=O)CN(C)CC(=O)Nc1ccc(Br)cc1` gave DNA FID counter -21, N-glyco inh 0, RAD52 inh -5 and NRP1-CendR mod -4.
For CC(=O)c1c(C)[nH]c(C(=O)OCC(=O)NCc2cccs2)c1C the results were miR122 inh 1, N-glyco inh 1, RAD52 inh -19, RAD54 branch 2 and NRP1-CendR mod 21*.
Screening CC(=O)Nc1ccc(CNc2ncnc3ccc(-c4c(C)noc4C)cc23)cc1 returned miR122 inh -15, N-glyco inh 50*, RAD52 inh -6, RAD54 branch 3 and NRP1-CendR mod 36*.
For Cc1ccccc1OCC(=O)N/N=C1\CCOc2c(C)cccc21 the results were DNA FID counter -4, N-glyco inh 1, RAD52 inh 2 and NRP1-CendR mod 6.
For COCCn1c(Cc2ccccc2)nnc1SCC(=O)NC1CC1 the results were DNA FID counter -8, N-glyco inh 0, RAD52 inh -1, RAD54 branch 18 and NRP1-CendR mod 25*.
Screening CCC(CO)NCc1ccc(OCC(=O)Nc2cccc(C(F)(F)F)c2)c(OC)c1 (configuration not stated) returned DNA FID counter 19, N-glyco inh -4 and NRP1-CendR mod -6.
`CCCN1CCC(NC(=S)Nc2ccc(OC)c(OC)c2)CC1` gave miR122 inh 1, DNA FID counter 1, N-glyco inh -1, RAD52 inh 9, RAD54 branch -6 and NRP1-CendR mod 5.
For O=C(NCc1cccnc1)[C@@H]1CC=C[C@@H]2CCN(Cc3ccccc3)C(=O)[C@@H]21 the results were miR122 inh -5, N-glyco inh 1, RAD52 inh -8, RAD54 branch -1 and NRP1-CendR mod 32*.
`O=S(=O)(c1ccc(F)cc1)N1CCCCN2[C@H](C1)[C@@H](c1ccc(-c3ccccc3F)cc1)[C@@H]2CO` gave miR122 inh 8[16.7 µM], RAD52 inh 16 and RAD54 branch 3.
